Experimental data published in the OligoGym collection.

Biological target: BRD2
Assay: pooled miR-30 sensor sort-seq; sequence = guide strand
Details: shRNA
Also: reference of the scale not given here.

| Sequence | sensor-assay potency score (higher = more potent) |
| --- | --- |
| TAGGACAATATCATCAGTGGGC | 0.486 |
| TTTCTCATTCGCTTTCTTGGGG | 0.425 |
| TTGTTTTCAAGTCTCCTCTTAA | -0.54 |

Biological target: BRMS1L
Assay: as above
Details: shRNA

| Sequence | sensor-assay potency score (higher = more potent) |
| --- | --- |
| TTCTTTACAGATTCTAAGCAGA | -0.334 |
| TTTGGTAACACTAATAAGGTAA | -0.0586 |
| TTCAAGAATATCAAGATCTTGT | 0.566 |
| TTCTTCTTCTTTCACAGTCTTC | -0.927 |
| TTCTTTATAAAGTTGATCTTTG | -0.111 |
| TAACATATCAATGAGATCTATT | -0.518 |
| TTCTGAGCTATCTCCATCCTCG | -0.213 |
| TTCAGATCTAGCACTGTGCAGA | -0.0416 |
| TATAGCAACAGCTTTTCGCTCT | 0.681 |
| TTCACAGTCTTCATCATCCATT | -0.228 |
| TTGTAGTTTTGCATCCACCTGA | 0.526 |
| TGGACCTGAAACAACAACTGGC | -0.0627 |

Biological target: BRP44L
Assay: as above
Details: shRNA

| Sequence | sensor-assay potency score (higher = more potent) |
| --- | --- |
| TAGTCCCGGAAATCCTTGCTTC | -0.727 |
| TTCGGACATAGTCCGCCGCTTT | -1.36 |
| TCAAAGAATAGCAACAGAGGGC | -0.477 |
| TTTTGAGCTACTCTTTATGGAA | -0.685 |
| TCGTGTTTGATAAGCCGCCCTC | -0.468 |
| TAACATTTTTAAACAGTGGGGA | 0.282 |
| ATGAATGTCAAAGAATAGCAAC | -1.23 |
| TTTTTCATTAAGTAAATTCTAA | -0.748 |
| TACCTTGTAGGCAAATCTCATG | -1.15 |
| TTGCTTCGGACATAGTCCGCCG | -0.944 |
| TTTGATAAGCCGCCCTCCCTGG | -0.467 |
| TTAATTGCATATTTTGAGCTAC | -0.357 |

Biological target: BST2
Assay: as above
Details: shRNA

| Sequence | sensor-assay potency score (higher = more potent) |
| --- | --- |
| TGGTTTTCTCTTCTCAGTCGCT | -0.752 |
| TTCTCAGTCGCTCCACCTCTGC | -1.51 |
| TTCTCTTCTCAGTCGCTCCACC | -0.48 |
| TACTTCTTGTCCGCGATTCTCA | -0.543 |
| TTTAATGTAGTGATCTCTCCCT | 0.397 |
| ATTAGGGCCATCACAGTGTGGT | -0.491 |
| TTAATGTAGTGATCTCTCCCTC | -0.16 |
| TTGATGGTGAAGATAATCAAGG | -1.58 |
| TCGCTGTTGGCCTTGATGGTGA | -1.17 |
| TTGTCCGCGATTCTCACGCTTA | -0.717 |
| ATGTAGTGATCTCTCCCTCAAG | -1.69 |
| TCAAGCTCCTCCACTTTCTTTT | -0.76 |
| TTTCTCTTCTCAGTCGCTCCAC | 0.121 |
